Anthrax LF prot: blocks Bacillus anthracis lethal factor protease; P15917; inhibition, % at 10 µM; multiplex microsphere protease cleavage assay, LF; 360,000 compounds, 0.12% hits; AID 588501
BoNT-A LC inh2: BoNT A light chain protease inhibition; inhibition, % at 10 µM; 360,000 compounds, 0.17% hits; multiplex microsphere protease substrate cleavage, flow cytometry; AID 588499
BJeLR lethal: BJeLR cell viability loss; 300,000 compounds, 0.17% hits; AID 1554; inhibition, % (no concentration beside the values); BJeLR (HRASV12) viability, CellTiter-Glo ATP luminescence, 48 h; in the data active = inhibition above about 50%; inconclusive = no clear call, values can overlap the other calls
Autofluor counter: counter-screen for toxin protease inhibitors: compound fluorescence; compound autofluorescence counterscreen, microsphere flow cytometry; stronger effect = higher value; fluorescence intensity (concentration not given with the values); 360,000 compounds, 3.1% hits; AID 624483; in the data active = fluorescence intensity above about 16000; inconclusive = no clear call, values can overlap the other calls
BoNT F protease: blocks Botulinum neurotoxin F light chain protease; Multiplex microsphere protease cleavage assay, flow cytometry; inhibition, % at 10 µM; 360,000 compounds, 0.22% hits; AID 588497; in the data active = inhibition above about 35%, passing the limit was not always enough; inconclusive = no clear call, values can overlap the other calls
A number is an active result. In the library only some 3.5% were active in any assay of this set; here they are far more common. Cut-off read from the data, not from the text of the source, unless noted: active = inhibition above about 30%; inconclusive = no clear call, values can overlap the other calls; inactive = below that.

Screening O=C(Nc1ccccc1)OCN1C(=O)c2ccccc2C1=O returned Anthrax LF prot inactive, BoNT-A LC inh2 inactive, BJeLR lethal inactive, Autofluor counter 17484 and BoNT F protease inactive.
CC(C)[C@@H]1Cc2[nH][nH]c(=O)c2[C@H](C(C)C)O1 was read as Anthrax LF prot inactive, BoNT-A LC inh2 inactive, Autofluor counter inactive and BoNT F protease inactive.
COc1ccc(-c2cc(C(=O)N3CCN(C(c4ccccc4)c4ccccc4)CC3)no2)cc1 was read as Anthrax LF prot inactive, BoNT-A LC inh2 inactive, BJeLR lethal inactive, Autofluor counter inactive and BoNT F protease inactive.
CC1(C)OC(=O)C(=NNc2ccccc2)C(=O)O1 was read as Anthrax LF prot inactive, BoNT-A LC inh2 inactive, BJeLR lethal inactive, Autofluor counter inactive and BoNT F protease inactive.
Screening CCc1nc2ccc(C(=O)NCCCN3CCCC3=O)cn2c1N(CC)Cc1cccc(Br)c1 returned Anthrax LF prot inactive, BoNT-A LC inh2 inactive, Autofluor counter inactive and BoNT F protease inactive.
For Cc1cc(NC(=O)CSc2nc3ccccc3c(=O)n2CCCC(=O)NCc2ccccc2)n[nH]1 the results were Anthrax LF prot inactive, BoNT-A LC inh2 inactive, BJeLR lethal inactive, Autofluor counter 16651 and BoNT F protease inactive.
For COc1ccc(C2C(C#N)=C(N)N(N(C)C)C3=C2C(=O)CCC3)cc1 (stereo not drawn) the results were Anthrax LF prot inactive, BoNT-A LC inh2 inactive, BJeLR lethal inactive, Autofluor counter inactive and BoNT F protease 57.
O=C(O)CN(Cc1ccccc1)S(=O)(=O)c1ccc(F)cc1 was read as Anthrax LF prot inactive, BoNT-A LC inh2 inactive, BJeLR lethal inactive, Autofluor counter 20545 and BoNT F protease inactive.
COCCn1c(COc2ccccc2)nnc1SCC(N)=O was read as Anthrax LF prot inactive, BoNT-A LC inh2 inconclusive, Autofluor counter 21005 and BoNT F protease inactive.
For O=C(NC1CCCCC1)N1CCC(n2cnc3ccccc32)CC1 the results were Anthrax LF prot inactive, BoNT-A LC inh2 inactive, BJeLR lethal inactive, Autofluor counter inactive and BoNT F protease inactive.
For CCCc1cc(C(N)=O)c(NC(=O)C2CCCO2)s1 (stereo not drawn) the results were Anthrax LF prot inactive, BoNT-A LC inh2 inactive, BJeLR lethal inactive, Autofluor counter inactive and BoNT F protease inactive.
CCn1c(SCc2ccccc2)nnc1-c1ccc(S(=O)(=O)N2CCCCC2)cc1 was read as Anthrax LF prot inactive, BoNT-A LC inh2 inactive, BJeLR lethal inactive, Autofluor counter inactive and BoNT F protease inactive.
N=c1oc2ccccc2cc1-c1nc(-c2ccccc2)cs1 was read as Anthrax LF prot inactive, BoNT-A LC inh2 inactive, BJeLR lethal inactive, Autofluor counter inactive and BoNT F protease inactive.
Screening COc1ccc(N(CC(=O)Nc2ccccc2C(=O)NCC(C)C)S(C)(=O)=O)cc1 returned Anthrax LF prot inactive, BoNT-A LC inh2 inactive, BJeLR lethal inactive, Autofluor counter inactive and BoNT F protease inactive.
O=C(C1CCCN(c2ncccn2)C1)N1CCc2ccccc21 (stereo not drawn) was read as Anthrax LF prot inactive, BoNT-A LC inh2 inactive, BJeLR lethal inactive, Autofluor counter 17813 and BoNT F protease inactive.
Screening Cc1sc2nc(SCC(=O)NCc3ccco3)n(C)c(=O)c2c1C returned Anthrax LF prot inactive, BoNT-A LC inh2 inactive, BJeLR lethal inactive, Autofluor counter inactive and BoNT F protease inactive.
For Cc1ccc(N2C(=O)CSC2c2c(F)cccc2Cl)cc1 (stereo not drawn) the results were Anthrax LF prot inactive, BoNT-A LC inh2 inconclusive, BJeLR lethal inactive, Autofluor counter 17035 and BoNT F protease inactive.
For Cc1cc(NS(=O)(=O)c2ccc(CC(C)C)cc2)no1 the results were Anthrax LF prot inactive, BoNT-A LC inh2 inactive, BJeLR lethal inactive, Autofluor counter 18585 and BoNT F protease inactive.
For COc1ccc(CCNC(=O)CSc2nc3ccccc3o2)cc1OC the results were Anthrax LF prot inactive, BoNT-A LC inh2 inactive, BJeLR lethal inactive, Autofluor counter 23875 and BoNT F protease inactive.
`Cc1ccc(-n2nc3c4c(cccc4c2=O)-c2ccccc2-3)cc1` gave Anthrax LF prot inactive, BoNT-A LC inh2 inactive, BJeLR lethal inactive, Autofluor counter 19852 and BoNT F protease inactive.
`COc1cccc(-c2nnc(SCc3cccnc3)o2)c1` gave Anthrax LF prot inactive, BoNT-A LC inh2 inactive, BJeLR lethal inactive, Autofluor counter 17724 and BoNT F protease inactive.
`COc1cccc(CNCCNC(=O)c2nonc2N)c1` gave Anthrax LF prot inactive, BoNT-A LC inh2 inactive, BJeLR lethal inactive, Autofluor counter 24154 and BoNT F protease inactive.
Screening Cc1cc(F)cc(-c2cc(C(=O)NCc3ccco3)[nH]n2)c1 returned Anthrax LF prot inactive, BoNT-A LC inh2 inactive, Autofluor counter inactive and BoNT F protease inactive.
`COc1ccc(OC)c(CCNC(=O)CS(=O)(=O)Cc2nc(-c3ccc(C)cc3)oc2C)c1` gave Anthrax LF prot inactive, BoNT-A LC inh2 inactive, BJeLR lethal inactive, Autofluor counter 23969 and BoNT F protease inactive.
Screening COCCN(Cc1ccccc1)C(=O)c1cccc(S(=O)(=O)N2CCN(Cc3ccccc3)CC2)c1 returned Anthrax LF prot inactive, BoNT-A LC inh2 inactive, Autofluor counter inactive and BoNT F protease inactive.
COc1ccc(N(CC(=O)Nc2ccc(F)c(Cl)c2)S(=O)(=O)c2c(C)noc2C)cc1 was read as Anthrax LF prot inactive, BoNT-A LC inh2 inactive, BJeLR lethal inactive, Autofluor counter 16336 and BoNT F protease inactive.
Cc1cc(C)cc(NC(=O)NC(C)C2CCCO2)c1 (stereo not drawn) was read as Anthrax LF prot inactive, BoNT-A LC inh2 inactive, BJeLR lethal inactive, Autofluor counter inactive and BoNT F protease inactive.
`COc1ccc(C(=O)N(C)Cc2ccc(C)o2)cc1OC1CCN(C(C)=O)CC1` gave Anthrax LF prot inactive, BoNT-A LC inh2 inactive, BJeLR lethal inactive, Autofluor counter inactive and BoNT F protease inactive.
For COc1ccc(C2C3=C(N=C4SCC(=O)N42)c2ccccc2CC3)cc1OC (stereo not drawn) the results were Anthrax LF prot inactive, BoNT-A LC inh2 inactive, BJeLR lethal inactive, Autofluor counter 24021 and BoNT F protease inactive.
Screening O=c1cccc2n1Cc1cc3ccccc3nc1-2 returned Anthrax LF prot inactive, BoNT-A LC inh2 inactive, BJeLR lethal inactive, Autofluor counter inactive and BoNT F protease inactive.
For CN(C)CCNC(=O)c1cccc(-c2cnc3c(NC=O)cc(/C=C/c4ccccc4)cn23)c1 the results were Anthrax LF prot inactive, BoNT-A LC inh2 inactive, Autofluor counter inactive and BoNT F protease inactive.
For CCOC(=O)c1c(C)nc2c(c1-c1cc(OC)c(OC)c(OC)c1)C(=O)c1ccccc1-2 the results were Anthrax LF prot inactive, BoNT-A LC inh2 inconclusive, BJeLR lethal inactive, Autofluor counter 19026 and BoNT F protease inactive.
COc1ccc(C(O)c2cnc(C)n2Cc2ccccc2)cc1 (stereo not drawn) was read as Anthrax LF prot inactive, BoNT-A LC inh2 inactive, Autofluor counter inactive and BoNT F protease inactive.
`CC1=NNC(=O)C1CCC(=O)N/N=C/C(Br)=C/c1ccccc1` (stereo not drawn) gave Anthrax LF prot inactive, BoNT-A LC inh2 inactive, BJeLR lethal inactive, Autofluor counter inactive and BoNT F protease inactive.
